High-throughput results from PubChem.
This is one part of a sample in which hits are shown more often than they occur.
RE007 growth inh – less growth of the S. pombe RE007 Vpr strain; Potency, µM (titrated, usually from 92.2 µM), for inactives: top-dose activity change, negative = less growth, hits mostly inhibitors; AID 651644; 360,000 compounds, 0.21% hits; S. pombe RE007 Vpr strain, BacTiter-Glo ATP luminescence, 24 h; active = well fitted falling curve with a large enough effect; inconclusive = small, poorly fitted or top-dose-only effect; inactive = no such curve, though single readings can be large or run the other way; also: potency is read from the fitted curve at half-maximal effect; % is scaled to controls: 0 for no effect and ±100 for the full control effect; nearly all actives have a fitted effect of over 50% in size
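Fission yeast RE007 carrying one integrated HIV-1 vpr copy, seeded at OD 0.01 in PMG+AL medium with 23 nL pinned compound. Grown 24 h at 30 degrees; viability read by BacTiter-Glo luminescence after 5 min.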
Shiga inhibitor – Shiga toxin inhibition. inhibition, % at 38.7 µM. 290,000 compounds, 9.2% hits. Vero cells, Shiga toxin protein synthesis inhibition reporter; in the data active = inhibition mostly above about 28%, no sharp cut-off; inactive = mostly below about 43%; also: 0% is about no effect
TbPYK inhibitor – inhibitors of Trypanosoma brucei pyruvate kinase; AID 624173; Potency, µM (doses to about 76.8 µM), without a hit: at the highest dose activity, negative = inhibition, actives largely listed as inhibitors; 410,000 compounds, 0.12% hits; TbPYK enzyme, Kinase-Glo Plus ATP luminescence, 45 min; Q57TT1; also: potency is read from the fitted curve at half-maximal effect; % is scaled to controls: 0 for no effect and ±100 for the full control effect; nearly all actives have a fitted effect of over 50% in size
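Assay buffer: 50 mM TEA pH 7.2, 100 mM KCl, 10 mM MgCl2, 0.05% BSA, 0.01% Tween-20. Pyruvate kinase from T. brucei plus substrate met compound, then ADP (130 uM final). Luminescence was read post 45 min RT.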
LmPK inhibitor – LmPK (Leishmania mexicana) enzyme inhibition; purified LmPK, Kinase-Glo ATP luminescence, 1 h; 290,000 compounds, 0.37% hits; Potency, µM (highest dose often 57.5 µM), for the others: at the top dose activity change, negative = inhibition, actives largely listed as inhibitors; AID 1721; also: potency is read from the fitted curve at half-maximal effect; % is scaled to controls: 0 for no effect and ±100 for the full control effect
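Kinase-Glo luminescence read after 1 h RT reaction of 0.1 nM LmPK with 0.5 mM PEP and 0.1 mM ADP. Activity scaled between uninhibited and enzyme-free controls.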
CHX counter – affects cycloheximide protein synthesis inhibition readout, counter-screen | cell reporter, cycloheximide protein synthesis inhibition counterscreen | max response, % | 300,000 compounds, 12% hits | AID 2314; in the data active = max response mostly above about 13%, no sharp cut-off; inactive = mostly below about 14%; also: read at 38.3 µM for the half of the compounds with a filed dose; 0% is about no effect
FBPA Giardia inh – blocks Giardia fructose-bisphosphate aldolase activity | purified Giardia FBPA | Potency, µM (titrated, usually from 59.6 µM), without a hit: at the highest dose activity, negative = inhibition, usual class: inhibitors | 290,000 compounds, 0.71% hits; also: potency is read from the fitted curve at half-maximal effect; % is scaled to controls: 0 for no effect and ±100 for the full control effect; nearly all actives have a fitted effect of over 55% in size
Target sequence (A8B2U2 whole entry, looked up): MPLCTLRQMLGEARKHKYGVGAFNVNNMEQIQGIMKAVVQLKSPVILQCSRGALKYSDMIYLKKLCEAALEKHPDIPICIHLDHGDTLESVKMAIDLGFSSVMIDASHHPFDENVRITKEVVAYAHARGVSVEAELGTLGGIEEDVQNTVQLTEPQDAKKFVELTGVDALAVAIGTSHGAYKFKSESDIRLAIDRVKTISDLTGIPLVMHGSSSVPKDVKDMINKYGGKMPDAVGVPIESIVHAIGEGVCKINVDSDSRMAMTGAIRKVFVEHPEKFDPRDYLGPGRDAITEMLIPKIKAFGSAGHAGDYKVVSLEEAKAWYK
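Giardia FBPA (40 nM reagent) was preincubated 10 min at RT with compound (up to 57.5 uM final), then substrate plus GAPDH/TPI/NAD/arsenate coupling system with diaphorase/resazurin was added; resorufin fluorescence (525/598 nm) was read after 20 min.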
Active calls of the source: *; ? = inconclusive; · = no result shown. Unless noted, calls follow the shape of the dose curve; as a rule, active = well fitted curve in the direction sought with a large enough effect; inconclusive = small, poorly fitted or top-dose-only effect, or another doubt; inactive = no such curve, though single readings can be large; an effect the other way counts as inactive or inconclusive.

SMILES	RE007 growth inh	Shiga inhibitor	TbPYK inhibitor	LmPK inhibitor	CHX counter	FBPA Giardia inh
COC(=O)c1ccc(COc2cc([N+](=O)[O-])cc3cccnc23)o1	6%	15	0%	-2%	-3	-9%
C=Cc1ccc(C(=O)N2CCCC(Nc3ccc4c(c3)OCCO4)C2)cc1 (centres undefined)	-9%	15	?	0%	12*	-24%
COc1ccc(Cn2c(SCc3ccc(C(=O)NC(C)c4ccccc4)cc3)nc3cccnc32)cc1 (centres undefined)	·	·	3%	·	·	·
CCn1c(SCC(=O)c2ccc(C)cc2)nnc1-c1ccoc1C	12%	0	-9%	-5%	27*	-12%
O/N=C/c1cc(Cl)ccc1OCc1ccccc1Cl	-27%	-4	3%	-4%	-4	0%
CCOC(=O)CSC1=NC(=O)/C(=C/c2ccc(Br)cc2)S1	?	60*	15%	-6%	30*	14%
CC(=O)NCCNc1cc(-c2ccccc2CN(C)C)ncn1	·	·	·	·	·	0%
COc1ccc(OCc2nnc(SCC(=O)NC3CC4CCC3C4)o2)cc1 (centres undefined)	23%	44	-1%	-1%	28*	2%
O=C1c2ccccc2C(=O)c2c(O)c(O)cc(O)c21	?	·	-12%	·	·	?
O=C(NCc1ccccc1)c1cc(=O)c2ccccc2o1	-2%	-7	3%	1%	4	3%
Nc1cc(=O)[nH]c(SCc2csc(-c3ccccc3)n2)n1	6%	42	-3%	-2%	8	3%
CCCSc1nsc(NC(=O)C(c2ccccc2)c2ccccc2)n1	2%	-6	-6%	5%	10	2%
O=C(Nc1cccc(Cl)c1)c1cnc[nH]1	4%	75*	4%	-2%	55*	13%
CCCc1nn(C)c(C(=O)Nc2cccc3ccccc23)c1Cl	-10%	36*	1%	-1%	12	-4%
CC(C)NC(=O)CC(=O)N/N=C/c1ccccc1F	11%	-8	7%	-1%	0	0%
Fc1ccc(-c2cn3ccccc3n2)cc1	-22%	77	-18%	-23%	34*	-4%
Cc1ccc(C(=O)Oc2ccc(/C=C3\C(=N)N4N=C(N5CCOCC5)SC4=NC3=O)cc2)cc1	1%	59*	1%	4%	26*	?
COc1ccc(-c2nnc(SCC(=O)Nc3cccc(C(F)(F)F)c3)s2)cc1	·	·	-8%	·	·	·
Nc1nnc(-c2ccc(Cl)cc2Cl)s1	14%	58*	2%	-10%	23*	-4%
COc1ccc(N2CCN(C(=O)/C=C/[C@H]3O[C@@H](n4ccc(=O)[nH]c4=O)[C@H](O)[C@@H]3O)CC2)cc1	1%	·	-3%	·	·	·
O=C(Nc1nnc(-c2cccs2)s1)c1cccc(F)c1	-11%	59*	5%	0%	19*	0%
COc1ccc(-c2noc(CCCC(=O)Nc3cccc(Cl)c3C)n2)cc1	·	·	1%	·	·	·
COc1ccc(C(=O)NCc2ccc(-c3nc4ccccc4s3)cc2)cc1	0%	44	3%	0%	44*	·
CN1CCN(CCC(=O)Nc2ccc(Cl)cc2)CC1	·	·	0%	·	·	·
Cc1cccc(C)c1NC(=O)c1nc(S(=O)(=O)Cc2ccccc2)ncc1Cl	-7%	40*	1%	2%	16*	·
SMILES	RE007 growth inh	Shiga inhibitor	TbPYK inhibitor	LmPK inhibitor	CHX counter	FBPA Giardia inh
C/C(=N/OC(=O)c1ccc(C)cc1)c1cccs1	?	123*	?	10µM*	33*	-2%
Cc1cccc(-c2nc3c4ccccc4nc(NCc4ccc(Cl)cc4)n3n2)c1	·	·	2%	·	·	·
CCn1nc(C)c2c(-c3ccccc3)cc(=O)n(C(C)C(=O)Nc3cccc(F)c3)c21 (centres undefined)	·	·	-1%	·	·	·
Cc1ccc(CSc2ncnc3c2cnn3-c2ccccc2)cc1	11%	-12	-7%	-5%	1	0%
O=C1CCCC2=C1C(c1ccccc1)CC(=O)N2c1ccc(F)cc1F (centres undefined)	-8%	-9	1%	18%	5	6%
CN(CC(=O)Nc1ccccc1Br)C(=O)CNC(=O)Cc1cccc2ccccc12	3%	-24	3%	-6%	-2	·
COc1ccc2cc(C(=O)NCc3ccccc3)c(=O)oc2c1	2%	43*	4%	-3%	13*	4%
Cc1cc(C)c(NC(=O)C(C)n2nc(-c3ccc(C)c(C)c3)ccc2=O)c(C)c1 (centres undefined)	·	·	0%	·	·	·
